Screening results: PubChem, Broad Institute
BJeLR viability: compounds reducing viability of BJeLR cells; BJeLR fibroblasts viability, CellTiterGlo ATP luminescence, 48 h; HRASV12, hTERT and SV40 LT/ST transformed; viability loss activity score, % (concentration not given with the values); 0.64% of 30,000 active; AID 2275; in the data active = viability loss activity score above about 50%;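 also: higher score means fewer live cells and less ATP luminescence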
A1 inhib: blocks A1 activity; MEF A1-2A-BIM cells, caspase-Glo luminescence, 3 h; percent of clofoctol signal, DMSO as zero; caspase activation, % (concentration not given with the values); 0.51% of 21,000 active; AID 2241;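 active = most replicate scores above 10, or exactly half above 10 with mean activity above 10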;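 also: effector caspase 3 and 7 activity cleaving a DEVD luciferin substrate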
A number is an active result; – = inactive; · = no result given. Most compounds without a hit are left out; they make up all but 0.9% or so of the library.

SMILES	BJeLR viability	A1 inhib
CC(=O)O[C@H]1[C@H](Oc2ccccc2COC(=O)C2(O)C=CCCC2=O)O[C@H](CO)[C@@H](O)[C@@H]1O (some centres not stated)	–	–
CC1OC(O[C@H]2CC[C@@]3(C)C(CC[C@]4(C)C3CC=C3C5CC(C)(C)CC[C@]5(C(=O)OC5OC(CO)C(OC6OC(CO)C(O)C(O)C6O)C(O)C5O)CC[C@]34C)C2(C)C)C(O)C(O)C1OC1OCC(O)(COC2OCC(O)C(OC3OCC(OC4OCC(O)(CO)C4O)C(O)C3O)C2O)C1O (some centres not stated)	–	–
CCOc1ccc(C(=O)N2CCCCC2)cc1	–	–
CC1(C)CC[C@]2(C(=O)OC3OC(CO)C(O)C(O)C3O)CC[C@]3(C)C(=CCC4[C@@]5(C)CC[C@H](OC6OC(C(=O)O)C(O)C(O)C6O)C(CO)(CO)C5CC[C@]43C)[C@@H]2C1 (some centres not stated)	132.9	–
CCCC(=O)NCc1cn2ccsc2n1	–	–
CC[N+]1(CC)Cc2cc3ccccc3cc2C1	–	–
Cc1nc(Oc2ccc3c(C)cc(=O)oc3c2)c2c3c(sc2n1)CCC3	–	–
CC1(C)CC[C@]2(C(=O)O[C@@H]3O[C@H](CO)[C@@H](O)[C@H](O)[C@H]3O)CC[C@]3(C)C(=CCC4[C@@]5(C)CC[C@H](O[C@@H]6O[C@H](C(=O)O)[C@@H](O[C@@H]7O[C@H](CO)[C@@H](O)[C@H](O)[C@H]7O)[C@H](O)[C@H]6O)C(C)(C)C5CC[C@]43C)C2C1 (some centres not stated)	–	–
CC(C)(C)OC(=O)N1CCC(C(=O)N2CCCCC2)CC1	–	–
Cc1cc(NC(=O)c2ccc3c(c2)NC(=O)c2ccccc2S3)ccc1Br	–	15.3
O=C(O[C@H]1[C@H](Oc2ccccc2COC(=O)C2(O)C=CCCC2=O)O[C@H](CO)[C@@H](O)[C@@H]1O)c1ccccc1 (some centres not stated)	57.7	–
Cc1ccc(NC(=O)CSc2nc3c(sc4ccccc43)c(=O)n2CC2CCCO2)cc1C (configuration not stated)	–	33.3
Cn1cc(Cl)c(C(=O)N2CCc3ccccc3C2)n1	–	–
COC(=O)CC(O)(CCCC(C)(C)O)C(=O)O[C@@H]1C(OC)=C[C@]23CCCN2CCc2cc4c(cc2[C@@H]13)OCO4 (some centres not stated)	·	10.2
CN(C)c1ncnc2c1ncn2C1OC(CO)C(N)C1O (configuration not stated)	–	–
CCCc1ccc(O)c(N)c1	–	–
COc1ccc(CC(N)C(=O)N[C@H]2[C@@H](O)[C@H](n3cnc4c(N(C)C)ncnc43)O[C@@H]2CO)cc1 (some centres not stated)	–	58.0
O=C1c2ccccc2C(=O)N1C(CO)C(O)c1ccccc1 (configuration not stated)	–	–
CC(C)N1CN=C(Nc2nc3ccccc3o2)NC1	–	–
CCc1ccccc1NC(=O)CCN1C(=O)c2ccccc2C1=O	–	–
COc1cc(C2Nc3ccccc3S2)cc(OC)c1OC (configuration not stated)	–	–
Oc1c(C(c2ccncc2)N2CCCC2)ccc2cccnc12 (configuration not stated)	–	–
CC1OC(OC2C(CO)OC(OC(=O)[C@]34CCC(C)(C)CC3C3=CCC5[C@@]6(C)CC[C@H](OC7OC(C)C(OC8OCC(O)(COC9OCC(O)C(OC%10OCC(OC%11OCC(O)(CO)C%11O)C(O)C%10O)C9O)C8O)C(O)C7O)C(C)(C)C6CC[C@@]5(C)[C@]3(C)CC4)C(O)C2O)C(O)C(O)C1O (some centres not stated)	–	12.4
O=C(CCCCCN1C(=O)c2cccc3cccc(c23)C1=O)NO	113.9	–
CC(=O)N[C@H]1[C@H](O[C@H]2CC[C@@]3(C)C(CC[C@]4(C)C3CC=C3[C@@H]5CC(C)(C)CC[C@]5(C(=O)OC5OCC(O)C(O)C5O)C(O)C[C@]34C)C2(C)C)O[C@H](COC2OCC(O)C(OC3OCC(O)C(O)C3O)C2O)[C@@H](O[C@@H]2O[C@@H](C)[C@H](O)[C@@H](O)[C@H]2O[C@@H]2O[C@@H](C)[C@H](O)[C@@H](O)[C@H]2O)[C@@H]1O (some centres not stated)	–	34.8
SMILES	BJeLR viability	A1 inhib
C[C@@H]1O[C@@H](O[C@H]2[C@H](O)[C@@H](O)[C@H](OC[C@H]3O[C@@H](OC(=O)[C@]45CCC(C)(C)CC4C4=CCC6[C@@]7(C)CC[C@H](O)C(C)(C)C7CC[C@@]6(C)[C@]4(C)CC5)[C@H](O)[C@@H](O)[C@@H]3O)O[C@@H]2CO)[C@H](O)[C@H](O)[C@H]1O (some centres not stated)	125.5	–
C[C@@H]1O[C@@H](O[C@H]2[C@H](O[C@H]3CC[C@@]4(C)C(CC[C@]5(C)C4CC=C4[C@@H]6CC(C)(C)CC[C@]6(C(=O)O[C@@H]6O[C@H](CO[C@@H]7O[C@H](CO)[C@@H](O)[C@H](O)[C@H]7O)[C@@H](O)[C@H](O)[C@H]6O)CC[C@]45C)[C@]3(C)CO)OC[C@H](O)[C@@H]2O)[C@H](O)[C@H](O)[C@H]1O (some centres not stated)	–	–
O=C(CCn1c(SCc2ccc(F)cc2)nc2c(sc3ccccc32)c1=O)NCC1CCCO1 (configuration not stated)	–	·
CN(C(=O)Cn1c(=O)n(CC(=O)NCCc2ccccc2)c(=O)c2sccc21)C1CCCCC1	–	·
Cc1nc(Oc2ccc(NC(=O)c3ccccc3)cc2)c2c3c(sc2n1)CCC3	–	28.8
O=C1C(SCCO)=C(SCCO)C(=O)c2ccccc21	116.7	–
CC(=O)N(Cc1ccc(C(C)C)cc1)c1ccc2oc(-c3ccccc3)nc2c1	–	–
CCN(Cc1ccccc1)C(=O)Cn1ncc2c3ccccc3n(Cc3c(C)cc(C)cc3C)c2c1=O	–	–
CC1(C)CC[C@@]2(C(=O)O[C@@H]3O[C@H](CO)[C@@H](O)[C@H](O)[C@H]3O)C(C1)C1=CCC3[C@@]4(C)CC[C@@H](O[C@@H]5O[C@H](C(=O)O)[C@@H](O[C@@H]6OC[C@@H](O)[C@H](O)[C@H]6O)[C@H](O)[C@H]5O)C(C)(C)C4CC[C@@]3(C)[C@]1(C)C[C@H]2O (some centres not stated)	–	–
CC(=O)O[C@@]1(C)[C@@H]2CC(=C(C)C)C(=O)C[C@@]2(C)CC[C@H]1OC(=O)C1(C)OC1C (some centres not stated)	53.9	–
CCCc1ccc(-c2c(C)sc(N)c2C#N)cc1	–	11.8
COc1ccc(C(c2ccc3cccnc3c2O)N2CCOCC2)cc1 (configuration not stated)	–	42.8
CCSC1=NSC2=NC(=O)/C(=C\c3ccc(OC(=O)c4ccco4)c(Cl)c3)C(=N)N12	–	·
c1ccc2c(c1)NC(c1ccc3c(c1)OCO3)S2 (configuration not stated)	72.0	–
Cc1cc(C)cc(NC(=O)c2ccc3c(c2)NC(=O)c2ccccc2S3)c1	–	–
COc1ccc2c(c1)c(C(=O)ON1C(=O)CCC1=O)c(C)n2C1CC1	–	–
Cc1ccnc(Nc2nc3ccccc3o2)n1	49.8	·
